Measurements reported in PubChem BioAssay AID1332 (Southern Research Institute, 2008).
In brackets after ≈: the same amount, converted by molar mass. The campaign covered roughly 1,100 compounds. About 170 (15%) were called active. How the calls were made is not given here. The list is a sample of the results.

assay: Confirmatory growth inhibition assay, mycobacterium tuberculosis h37rv, with cytotoxicity (AID 1332);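 on CC50: Vero cells exposed to compounds for 72 hours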;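 on IC50: bacteria incubated 7 days before adding Alamar blue readout reagent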; conditions: M. tuberculosis H37Rv growth inhibition; CC50: measured here: Vero cell cytotoxicity; IC50: measured here: IC50 H37Rv replicates

SMILES	IC50	outcome	CC50
C[C@H](O)C(=O)Nc1c(I)c(C(=O)NC(CO)CO)c(I)c(C(=O)NC(CO)CO)c1I	> 20 µg/mL	inactive	
CCCc1ncc(C[n+]2ccccc2C)c(N)n1	> 20 µg/mL	inactive	
O=C1OC(CN2CCOCC2)CN1/N=C/c1ccc([N+](=O)[O-])o1 (centres undefined)	> 20 µg/mL	inactive	
CC(C)(C)NCC(O)COc1ccccc1C1CCCC1 (centres undefined)	> 20 µg/mL	inactive	
NCc1ccc(S(N)(=O)=O)cc1	> 20 µg/mL	inactive	
C[N+]1(C)C[C@@H](O)C[C@H]1C(=O)[O-]	> 20 µg/mL	inactive	
CNCCc1ccccn1	> 20 µg/mL	inactive	
CN1CCCCC1CCN1c2ccccc2Sc2ccc(S(C)=O)cc21 (centres undefined)	> 20 µg/mL	inactive	
NCC1CCC(C(=O)O)CC1 (centres undefined)	> 20 µg/mL	inactive	
C[C@H](NCCc1ccc(O)cc1)[C@H](O)c1ccc(O)cc1	> 20 µg/mL	inactive	
Cc1onc(-c2c(F)cccc2Cl)c1C(=O)N[C@@H]1C(=O)N2C(C(=O)O)C(C)(C)S[C@H]12 (some centres undefined)	> 20 µg/mL	inactive	
NC(N)=NS(=O)(=O)c1ccc(N)cc1	> 20 µg/mL	inactive	
CC1CS(=O)(=O)CCN1N=Cc1ccc([N+](=O)[O-])o1 (centres undefined)	2.74 µg/mL (≈ 9.55 µM)	active	
CC(C)(C)NCC(O)COc1cccc2c1CC(O)C(O)C2 (centres undefined)	> 20 µg/mL	inactive	
Cc1cc2c(cc1S(N)(=O)=O)S(=O)(=O)CCC2	> 20 µg/mL	inactive	
COC(=O)[C@H]1[C@H]2C[C@H]3c4[nH]c5ccccc5c4CCN3C[C@H]2CC[C@@H]1O	> 20 µg/mL	inactive	
C[C@H](CCC(=O)O)[C@H]1CC[C@H]2[C@@H]3[C@H](O)C[C@@H]4C[C@H](O)CC[C@]4(C)[C@H]3CC[C@]12C	> 20 µg/mL	inactive	
CCN1CCC[C@H]1CNC(=O)c1c(OC)ccc(Br)c1OC	> 20 µg/mL	inactive	
CC(N)CCCC(C)(C)O (centres undefined)	> 20 µg/mL	inactive	
CCCc1cc(=O)[nH]c(=S)[nH]1	> 20 µg/mL	inactive	
COc1cc(N)c(Cl)cc1C(=O)N[C@H]1CCN(CCCOc2ccc(F)cc2)C[C@H]1OC	9.3 µg/mL (≈ 20 µM)	active	
CC(=O)N(CC(C)C(=O)O)c1c(I)cc(I)c(N)c1I (centres undefined)	> 20 µg/mL	inactive	
C=C[C@]12CN(C)[C@@H]3[C@H]4COC(CC41)[C@]1(C(=O)Nc4ccccc41)[C@@H]32	> 20 µg/mL	inactive	
CC(C)(C)NC[C@H](O)COc1cccc2c1CCCC2=O	> 20 µg/mL	inactive	
CCCCC1(COC(=O)CCC(=O)O)C(=O)N(c2ccccc2)N(c2ccccc2)C1=O	> 20 µg/mL	inactive	
COc1cc(C(=O)OCCCN2CCCN(CCCOC(=O)c3cc(OC)c(OC)c(OC)c3)CC2)cc(OC)c1OC	> 20 µg/mL	inactive	

SMILES	IC50	outcome	CC50
CCCCOc1ccc(OCCCN2CCOCC2)cc1	> 20 µg/mL	inactive	
CO[C@H]1C[C@H](O[C@H]2[C@H](C)[C@@H](O[C@@H]3O[C@H](C)C[C@H](N(C)C)[C@H]3O)[C@@H](C)C[C@@]3(CO3)C(=O)[C@H](C)[C@@H](O)[C@@H](C)[C@@H](C)OC(=O)[C@@H]2C)O[C@@H](C)[C@@H]1O	> 20 µg/mL	inactive	
NCc1ccccc1CC(=O)N[C@@H]1C(=O)N2C(C(=O)O)=C(CSc3nnnn3CC(=O)O)CS[C@H]12	13.8 µg/mL (≈ 26.6 µM)	active	
CCN(CC)CCNC(=O)c1cc(Cl)c(N)cc1OC	> 20 µg/mL	inactive	
NC(N)=NC(N)=NCCc1ccccc1	> 20 µg/mL	inactive	
CN[C@H](CC(C)C)C(=O)N[C@H]1C(=O)N[C@@H](CC(N)=O)C(=O)N[C@H]2C(=O)N[C@H]3C(=O)N[C@H](C(=O)N[C@H](C(=O)O)c4cc(O)cc(O)c4-c4cc3ccc4O)[C@H](O)c3ccc(c(Cl)c3)Oc3cc2cc(c3O[C@@H]2OC(CO)[C@@H](O)[C@H](O)[C@H]2O[C@H]2C[C@](C)(N)[C@H](O)[C@H](C)O2)Oc2ccc(cc2Cl)[C@H]1O (some centres undefined)	1.06 µg/mL (≈ 0.732 µM)	active	
COC(=O)C1=CO[C@@H](C)[C@H]2CN3CCc4c([nH]c5ccccc45)[C@@H]3C[C@H]12	> 20 µg/mL	inactive	
Cc1cccc(N(C)C(=S)Oc2ccc3ccccc3c2)c1	> 20 µg/mL	inactive	
COc1cc(NS(=O)(=O)c2ccc(N)cc2)nc(OC)n1	12.6 µg/mL (≈ 40.7 µM)	active	
COc1cc(N)c(Cl)cc1C(=O)NC1CCN(Cc2ccccc2)CC1	> 20 µg/mL	inactive	
CNCCC(Oc1ccccc1OC)c1ccccc1 (centres undefined)	> 20 µg/mL	inactive	
CCCCOc1cc(C(=O)NCCN(CC)CC)c2ccccc2n1	> 20 µg/mL	inactive	
Cc1c(N)c(=O)n(-c2ccccc2)n1C	> 20 µg/mL	inactive	
CN(C)C/C=C(\c1ccc(Br)cc1)c1cccnc1	> 20 µg/mL	inactive	
COC(=O)[C@@H]1[C@H]2C[C@H]3c4[nH]c5ccccc5c4CCN3C[C@@H]2CC[C@@H]1O	> 20 µg/mL	inactive	
CCC[C@@H]1C[C@@H](C(=O)N[C@@H]([C@H]2O[C@H](SC)[C@H](O)[C@@H](O)[C@@H]2O)[C@@H](C)O)N(C)C1	11.6 µg/mL (≈ 28.5 µM)	active	
C=C1c2c(Cl)ccc(O)c2C(O)=C2C(=O)[C@]3(O)C(O)=C(C(N)=O)C(=O)[C@@H](N(C)C)[C@@H]3[C@@H](O)C12 (some centres undefined)	3.86 µg/mL (≈ 8.1 µM)	active	> 6 µg/mL
CCC[C@@H]1C[C@@H](C(=O)N[C@@H](C2O[C@H](SC)[C@H](O)[C@@H](O)[C@H]2O)[C@H](C)Cl)N(C)C1 (some centres undefined)	0.395 µg/mL (≈ 0.929 µM)	active	
CC[C@@H](C(=O)[C@@H](C)[C@@H](O)[C@H](C)CCc1ccc(C)c(O)c1C(=O)O)[C@H]1O[C@](CC)([C@H]2CC[C@](O)(CC)[C@H](C)O2)C[C@@H]1C	6.19 µg/mL (≈ 10.5 µM)	active	> 6 µg/mL
CCOC(=O)Nc1ccc2c(c1)N(C(=O)CCN1CCOCC1)c1ccccc1S2	> 20 µg/mL	inactive	
O=C(O)C1CCCNC1 (centres undefined)	> 20 µg/mL	inactive	
C=C1c2cccc(O)c2C(O)=C2C(=O)[C@]3(O)C(O)=C(C(N)=O)C(=O)[C@@H](N(C)C)[C@@H]3[C@@H](O)[C@H]12	> 17.9 µg/mL	active	
Nc1ccc(S(=O)(=O)c2ccc(N)cc2)cc1	9.09 µg/mL (≈ 36.6 µM)	active	
Nc1ccc(S(N)(=O)=O)cc1	> 20 µg/mL	inactive	
CN(Cc1cnc2nc(N)nc(N)c2n1)c1ccc(C(=O)NC(CCC(=O)O)C(=O)O)cc1 (centres undefined)	> 20 µg/mL	inactive	0.048 µg/mL (≈ 0.106 µM)
CNCC(O)C(O)C(O)C(O)CO (centres undefined)	> 20 µg/mL	inactive	

SMILES	IC50	outcome	CC50
COc1cnc(NS(=O)(=O)c2ccc(N)cc2)nc1	> 20 µg/mL	inactive	
CNCC(O)c1ccc(OC(=O)C(C)(C)C)c(OC(=O)C(C)(C)C)c1 (centres undefined)	> 20 µg/mL	inactive	
CC(=O)Oc1ccc(C(c2ccc(OC(C)=O)cc2)c2ccccn2)cc1	> 20 µg/mL	inactive	
C=C1[C@@H](O)[C@]23C[C@@H]1[C@@H](O)C[C@H]2[C@@]12C4[C@@H]3C[C@@H]1[C@@](C)(CC[C@@H]2O)CN4CC	> 20 µg/mL	inactive	
Cn1cc[nH]c1=S	> 20 µg/mL	inactive	
CCn1cc(C(=O)O)c(=O)c2cc3c(cc21)OCO3	> 20 µg/mL	inactive	
CC(=O)N[C@@H](CC(=O)O)C(=O)O	> 20 µg/mL	inactive	
C=C(C)[C@@H]1CC[C@]2(CO)CC[C@]3(C)[C@H](CC[C@@H]4[C@@]5(C)CC[C@H](O)C(C)(C)[C@@H]5CC[C@]43C)[C@@H]12	> 20 µg/mL	inactive	> 6 µg/mL
CN(C)[C@@H]1C(=O)C(C(N)=O)=C(O)[C@@]2(O)C(=O)C3=C(O)c4c(O)ccc(Cl)c4[C@@](C)(O)C3C[C@@H]12 (some centres undefined)	13.2 µg/mL (≈ 27.5 µM)	active	
CNCCC(Oc1ccc(C(F)(F)F)cc1)c1ccccc1 (centres undefined)	9.88 µg/mL (≈ 32 µM)	active	> 6 µg/mL
C[C@H]1c2cccc(O)c2C(O)=C2C(=O)C3(O)C(O)=C(C(N)=O)C(=O)[C@@H](N(C)C)[C@@H]3[C@@H](O)[C@@H]21 (some centres undefined)	2.44 µg/mL (≈ 5.49 µM)	active	
O=C1N=C(O)CN1/N=C/c1ccc(-c2ccc([N+](=O)[O-])cc2)o1	> 20 µg/mL	inactive	
C[n+]1cccc(C(=O)[O-])c1	> 20 µg/mL	inactive	
CNCCCC1c2ccccc2C=Cc2ccccc21	17.4 µg/mL (≈ 66 µM)	active	> 6 µg/mL
NC(=O)c1ccc[n+]([C@@H]2O[C@H](COP(=O)([O-])OP(=O)(O)OC[C@H]3O[C@@H](n4cnc5c(N)ncnc54)[C@H](O)[C@@H]3O)[C@@H](O)[C@H]2O)c1	> 20 µg/mL	inactive	
COC(=O)[C@H]1[C@H]2C[C@H]3c4[nH]c5ccccc5c4CCN3C[C@@H]2CC[C@@H]1O	> 20 µg/mL	inactive	
COc1cc(/C=C/C(=O)N2CCC=CC2=O)cc(OC)c1OC	11.4 µg/mL (≈ 36.1 µM)	active	1.53 µg/mL (≈ 4.82 µM)
O=c1[nH]c(=O)n([C@H]2CC(O)[C@@H](CO)O2)cc1I (some centres undefined)	> 20 µg/mL	inactive	
NC[C@@H]1O[C@H](O[C@H]2[C@@H](O)[C@H](O[C@@H]3[C@@H](O)[C@H](N)C[C@H](N)[C@H]3O[C@H]3O[C@H](CN)[C@@H](O)[C@H](O)[C@H]3N)O[C@@H]2CO)[C@H](N)[C@@H](O)[C@@H]1O	> 20 µg/mL	inactive	
COc1cc(-c2ccc(N=Nc3ccc4c(S(=O)(=O)O)cc(S(=O)(=O)O)c(N)c4c3O)c(OC)c2)ccc1N=Nc1ccc2c(S(=O)(=O)O)cc(S(=O)(=O)O)c(N)c2c1O	> 20 µg/mL	inactive	
CN1CCC(=C2c3ccccc3CC(=O)c3sccc32)CC1	> 20 µg/mL	inactive	
CC(C)(C)CC(C)(C)c1ccc(OCCOCC[N+](C)(C)Cc2ccccc2)cc1	8 µg/mL	active	
Cc1n[nH]c(=O)[nH]c1=O	> 20 µg/mL	inactive	
C[C@@H]1NC(=O)NC1=O	> 20 µg/mL	inactive	
